In PubChem BioAssay (NCI):
The panel holds about 83,000 compounds, 20% with a hit somewhere; the sample as a whole holds those more often.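 Note: values are percent growth. 100 is the growth of untreated cells, values between 100 and 0 indicate rising inhibition; between -100 and 0 indicates cell death.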 A number with no mark means an inactive call. The source made the active and inactive calls. How the source made its calls: active means growth percent below 10; inactive means the rest.

Legend:
Experiment in all cases: NCI-60 one-dose screen, 48 h (100 = growth as untreated, 0 = no growth, -100 = all killed)
Conditions in all cases: 10 µM
[1] = tested on: SK-MEL-2 melanoma
[2] = tested on: SN12C renal
[3] = tested on: UO-31 renal
[4] = tested on: TK-10 renal
[5] = tested on: ACHN renal
[6] = tested on: CAKI-1 renal
[7] = tested on: A498 renal
[8] = tested on: CCRF-CEM leukemia
[9] = tested on: MOLT-4 leukemia

SMILES	growth [1]	growth [2]	growth [3]	growth [4]	growth [5]	growth [6]	growth [7]	growth [8]	growth [9]
Cn1c(N)c(N=Cc2ccccc2)c(=O)n(C)c1=O	97.1%	104%	81.5%	117%	104%	98%	116%	112%	99.4%
COc1cc(CSc2nc3ccc(C)cc3c(=O)n2-c2ccccc2)cc(OC)c1OC	14.7%	37%	24.1%	61.7%	44.7%	27.6%	16%	15.8%	21.8%
COc1ccc2c(=O)cc(C(Cl)(Cl)Cl)oc2c1	-75.2% (active)	2.57% (active)	-19.3% (active)	-20.4% (active)	10.6%	-14.5% (active)	-68.5% (active)	-21.2% (active)	-23.9% (active)
O=S(=O)(O)C1(O)CCCCC1	90.1%	99.3%	58.9%	169%	72.9%	76%	112%	92.8%	87.9%
N=C(N)c1ccc(-c2ccc(-c3ccccc3)s2)s1	-77.7% (active)	-74.9% (active)	-74.1% (active)	-61.7% (active)	-82.6% (active)	-59.4% (active)	32.1%	-49.4% (active)	-55.9% (active)
Cc1cnc(C=O)c2cccc([N+](=O)[O-])c12	102%	86.8%	43.5%	108%	85.8%	86.3%	106%	11.5%	61%
CN1CCN(c2nc(-c3cccnc3)nc3sc4c(c23)CCCCCC4)CC1	114%	90.8%	75%	108%	89.6%	86.7%	99.3%	92.4%	39.6%
COc1ccc(S(=O)(=O)Nc2ccc(OCc3nnc(-c4ccc(Cl)cc4)o3)c(F)c2)cc1	40.6%	68.1%	51.3%	57.6%	56.6%	54.6%	47%	54.5%	36%
COc1cc(OC)cc(N2CCN(C(=O)Nc3nc4cc(F)ccc4nc3OC)CC2)c1	42.1%	29.6%	34.5%	47.5%	30.2%	29.7%	-8.09% (active)	14.7%	8.4% (active)
Nc1c(CNCc2nnn(Cc3ccccc3)c2N)nnn1Cc1ccccc1	103%	99%	86.5%	102%	99.6%	101%	98.4%	95.4%	102%
CC(=O)OCC(COC(C)=O)(COC(C)=O)COC(C)=O	101%	108%	84.7%	108%	110%	103%	73.4%	103%	93.5%
CC(Oc1ccc(Cl)cc1)c1ccccc1 (stereo not given)	112%	98.1%	77.6%	106%	125%	96.5%	119%	94.1%	87.3%
CCOC(=O)c1sc(Nc2ncccn2)nc1-c1ccccn1	60.4%	92%	62.4%	102%	88.4%	57.2%	90.2%	46.2%	73.1%
COc1cccc2c1C(=O)c1c(O)c3c(c(O)c1C2=O)C[C@@](O)(C(=O)COC(=O)c1ccccc1)C[C@@H]3OC1CC(N)C(O)C(C)O1 (stereo not given in full)	-92% (active)	-86% (active)	-93.1% (active)	-79.8% (active)	-95.6% (active)	-89.3% (active)	-66.2% (active)	-54% (active)	-66% (active)
Cc1ccc(NC(=O)/C=N/O)cc1C	103%	103%	71.6%	122%	99.1%	92.1%	3.77% (active)	90%	85.7%
O=C(CCl)N1c2ccccc2Sc2ccc3ccccc3c21	-25.5% (active)	-49.1% (active)	-89.8% (active)	-57.7% (active)	-89.1% (active)	-52.8% (active)	-90.2% (active)	-15.1% (active)	-9.38% (active)
CCOC(=O)/C(C#N)=C(/C)C1CC1	111%	107%	88.3%	116%	105%	104%	94.1%	103%	114%
Cc1cc2cc3c(=O)[nH]c(=O)cc-3n(CC(O)C(O)C(O)CO)c2cc1C (stereo not given)	120%	113%	99.2%	125%	75.1%	87.9%	109%	105%	99.8%
C=CCNC(=S)NN	99.1%	81.7%	61.7%	96.2%	94.1%	91.6%	81%	63.2%	64.6%
Nc1nc2c(nnn2C2CC(O)C(CO)O2)c(=O)[nH]1 (stereo not given)	42.8%	45.3%	30.9%	59.2%	23.3%	32.4%	55.7%	19.4%	30.4%
COc1ccc(-c2nsc3c2NC(=O)CC3c2ccc(Cl)cc2)cc1 (stereo not given)	77.2%	83.8%	62.8%	83.9%	82.7%	80.2%	83.3%	74.4%	66.9%
CCOC(=O)c1ccc(N(C=O)CCC(=O)CCl)cc1	15.3%	7.96% (active)	-86.3% (active)	-18% (active)	-37.4% (active)	-19.9% (active)	-13.5% (active)	-31.4% (active)	-13.7% (active)
Brc1ccc(-c2cn3ccnc3c(-c3ccc(Br)cc3)n2)cc1	30.8%	53.7%	41.6%	84.2%	54.6%	39.6%	35.9%	44.8%	30.4%
CCCn1c(=O)c2c(nc(-c3cccc(OCCCCl)c3)n2C)n(CCC)c1=O	75.6%	37.3%	27.8%	36.5%	3.03% (active)	43.7%	-10.8% (active)	86.3%	73.2%
CCCCCCCCCCCCCCCC(=O)N1CCN(C)CC1	86.5%	74.6%	40.5%	73.8%	81.8%	69.9%	92.3%	34.9%	61.4%
COc1ccc(-c2nc3sc(-c4ccccc4)c(-c4ccccc4)n3c2/C=C/c2ccc(F)cc2)cc1	89.3%	86.7%	82.7%	115%	78.9%	67%	108%	88.1%	74.8%
COc1ccc(Cn2cc3c(c2-c2cc(OC)c(OC)c(OC)c2)CCc2cnoc2-3)cc1[N+](=O)[O-]	43.4%	43.4%	36.9%	76.4%	60.4%	16.1%	45.2%	22%	30%
O=[N+]([O-])c1cc2ncccc2c2ncccc12	84.9%	87.2%	52.1%	106%	65.3%	84.2%	111%	74.9%	61.4%
O=C(COCc1c(-c2ccccc2)no[n+]1[O-])Nc1nc(-c2ccc(Cl)cc2)cs1	105%	100%	80.8%	113%	112%	105%	97.9%	90.5%	102%
O=NN(CCCl)C(=O)Nc1ccc(NC(=O)N(CCCl)N=O)cc1	129%	90.7%	96.6%	114%	96.4%	100%	67.1%	102%	97.2%
